“And” between values parts separate entries of the source, which are not always exact repeats. Equal entries are not always repeated. Hit rate of the full screen: of about 290,000 compounds, about 3,000 (1%) were called active. The sample holds actives, similar compounds and a random draw of the others, so the mix is not that of the screen. A number with no mark means an inactive call. Cut-off read from the data, not from the text of the source: active = inhibition mostly above about 36% (no sharp cut-off); inactive = mostly below about 34%.
Assay: inhibition of NOD1-driven NF-kB reporter – cell-based, luminescence, uHTS, primary screen (AID 1578);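 note: HEK-293T reporter cells stimulated with the NOD1 agonist gamma-tri-DAP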
Settings: NOD1-driven NF-kB luciferase reporter cells, at 4 µM, stronger effect = higher value

With O=C(NC(=S)Nc1ccccn1)c1ccccc1 as the compound, how does the inhibition read?
Its inhibition is -7.6%.

Which inhibition does the source give for C=CCOc1cccc(C(=O)/C=C2/C(=O)Nc3ccccc32)c1 here?
The inhibition was -3.7%.

For COc1ccc(C(=O)NCc2ccc(-c3nc4ccccc4s3)cc2)cc1OC, which inhibition is on record?
The inhibition was -86.1%.

Which inhibition does the source give for Cc1cccc(C)c1NC(=O)CCCSc1nnnn1C here?
The inhibition was -22.8%.

With CCOC(=O)C1C(=O)NC(c2ccccc2)=NC1c1cccc(Br)c1 (stereo not drawn) as the compound, how does the inhibition read?
Its inhibition is -36.5%.

With CC(=O)[C@H]1CC[C@H]2[C@@H]3CCC4=CC(=O)CC[C@]4(C)[C@H]3CC[C@]12C as the compound, how does the inhibition read?
Its inhibition is 5.4% and -4.1%.

With Cc1ccc(OCC(=O)Nc2ccc(NC(=O)c3ccccc3)cc2)cc1C as the compound, how does the inhibition read?
Its inhibition is -12.6%.

For CC(=O)c1c(-c2ccccc2)[nH]c2ccccc12, which inhibition is on record?
The inhibition was 5.8%.

For Cc1c(C(=O)N2CCN(c3ccccc3)CC2)sc2ncnc(N3CCN(c4ccccn4)CC3)c12, which inhibition is on record?
The inhibition was 27.4%.

With COC(=O)c1ccc(CSc2cc(C)c3cccc(C)c3n2)o1 as the compound, how does the inhibition read?
Its inhibition is -10.2%.

Which inhibition does the source give for CCOc1ccc(NS(=O)(=O)c2ccc(NS(=O)(=O)c3cccs3)cc2)cc1 here?
Its inhibition is -17.3%.

Which inhibition does the source give for COc1ccc(CCNC2CC(=O)N(C3CCCCC3)C2=O)cc1OC (stereo not drawn) here?
Its inhibition is -7.3%.

With CSC1=C(C#N)C(c2ccccc2Cl)C(C(=O)c2cccs2)C(O)(C(F)(F)F)N1 (stereo not drawn) as the compound, how does the inhibition read?
The inhibition was -8.1%.

Which inhibition does the source give for COc1ccc(OCC(=O)Nc2ccc3c(c2)nc(CCN2CCCCC2)n3C)cc1 here?
Its inhibition is -22.2%.

For O=C(CCCN1C(=O)/C(=C/c2ccccc2Cl)SC1=S)N1CCCC1, which inhibition is on record?
Its inhibition is 18.8%.

For Cc1c(O)ccc2c(CC(=O)N[C@@H](Cc3c[nH]c4ccccc34)C(=O)O)cc(=O)oc12, which inhibition is on record?
Its inhibition is -0.1%.

Which inhibition does the source give for NC(=O)CSc1nc2ccccc2c(=O)n1Cc1ccccc1 here?
The inhibition was -16%.

With CCOc1cccc(=O)c2c(C)n(-c3ccc(C(=O)O)cc3)c(C)c12 as the compound, how does the inhibition read?
Its inhibition is -22.7%.

With C=CCSc1nnc(N2C(=O)C(O)=C(C(=O)c3ccco3)C2c2ccccc2F)s1 (stereo not drawn) as the compound, how does the inhibition read?
The inhibition was -10.7%.

With COc1ccc(Nc2cc(NCCCO)c([N+](=O)[O-])c3nonc23)cc1 as the compound, how does the inhibition read?
The inhibition was 4.8%.

With CN(Cc1ccccc1F)c1nc(-c2cccnc2)nc2ccccc12 as the compound, how does the inhibition read?
Its inhibition is 25.5%.

Which inhibition does the source give for COc1ccc(-n2ncc3c(N4CCCCC4)ncnc32)cc1 here?
Its inhibition is 87% (active).

Which inhibition does the source give for COc1ccc(CCNC(=O)c2ccc(-c3ccc([N+](=O)[O-])cc3Cl)o2)cc1 here?
Its inhibition is 4.2%.

Which inhibition does the source give for CCOC(=O)C1CCN(CC(O)COCc2cccs2)CC1 (stereo not drawn) here?
Its inhibition is -28.2%.

With Cc1ccc(OCCSCc2nnc(NC(=O)Nc3cccc(Cl)c3)s2)cc1 as the compound, how does the inhibition read?
Its inhibition is 13.6%.

Which inhibition does the source give for O=C(CSc1nnc(Cn2nnc3ccccc32)o1)N(Cc1ccc(Cl)cc1)c1ccccc1 here?
The inhibition was 48.7% (active).

For N#C/C(=C\c1ccc([N+](=O)[O-])cc1)c1ccccn1, which inhibition is on record?
The inhibition was -27.2%.

With O=C(NCCc1ccccc1)c1cc2ncc(Br)cn2n1 as the compound, how does the inhibition read?
The inhibition was -28.5%.

Which inhibition does the source give for CC1CN(CCOc2ccc([N+](=O)[O-])cc2)CC(C)O1 (stereo not drawn) here?
Its inhibition is -4.4%.

For CCOc1ccc(C(=O)Nc2nnc(S(=O)(=O)N3CCCCC3)s2)cc1, which inhibition is on record?
Its inhibition is 2.6%.

Which inhibition does the source give for CC1CCN(C(=O)c2cc3ccccc3c(=O)o2)CC1 here?
Its inhibition is -21.4%.

Which inhibition does the source give for O=C(Nc1nc2ccccc2s1)c1ccc([N+](=O)[O-])o1 here?
Its inhibition is 6.5%.

With CCOC(=O)Cc1csc(NC(=O)CSc2nc(-c3ccccc3)c(C#N)c(=O)[nH]2)n1 as the compound, how does the inhibition read?
The inhibition was -50.8%.

Which inhibition does the source give for O=C1COc2ccc(C(=O)COC(=O)CCc3ccc(S(=O)(=O)N4CCOCC4)cc3)cc2N1 here?
The inhibition was 1.2%.

With Cc1cccn2c(=O)c3cc(S(=O)(=O)c4ccc(Br)cc4)c(=N)n(C4CCCC4)c3nc12 as the compound, how does the inhibition read?
Its inhibition is -42.6%.

For COc1ccc(CNc2cccc3[nH]c(C(F)(F)F)nc23)cc1OC, which inhibition is on record?
The inhibition was -14.9%.

For COc1ccc(C(c2nnnn2C(C)C)N2CCN(C(=O)c3ccco3)CC2)cc1 (stereo not drawn), which inhibition is on record?
The inhibition was 10.7%.

Which inhibition does the source give for COc1cccc(N(C(=O)c2sc(C)nc2C)C(C(=O)NCC2CCCO2)c2ccccc2)c1 (stereo not drawn) here?
Its inhibition is -28.5%.

With O=C(COn1nnc2ccc(C(F)(F)F)cc21)Nc1nnc(-c2ccccc2)o1 as the compound, how does the inhibition read?
Its inhibition is 67.4% (active).

Which inhibition does the source give for NC(=O)N/N=C(/CCCCCC/C(=N\NC(N)=O)c1ccccc1)c1ccccc1 here?
Its inhibition is 36.6% (active).

With COC(=O)C(C)(C)ONC(=O)Nc1ccc([N+](=O)[O-])cc1 as the compound, how does the inhibition read?
Its inhibition is -7%.

For CCCC(=O)C1=C(O)C(C(=O)OC)C(C)(C)CC1=Nc1cccc2ccccc12 (stereo not drawn), which inhibition is on record?
The inhibition was 53.5% (active).

For Cc1ccc2c(c1)N(S(=O)(=O)c1cc(-c3onc(C)c3C)ccc1C)CCO2, which inhibition is on record?
Its inhibition is 29.7%.

With C(=N\n1cnnc1)/C1CCCCC1 as the compound, how does the inhibition read?
Its inhibition is -17.3%.

With O=S(=O)(c1cnc(Cl)c(Cl)c1)N1CCN(c2ncccn2)CC1 as the compound, how does the inhibition read?
The inhibition was -5.2%.

With CCn1c(C)nc2cc(NC(=O)Nc3cccc(C(C)=O)c3)ccc21 as the compound, how does the inhibition read?
Its inhibition is 27.9% (active).

For CCCCCCC1CC(=O)NC(=S)N1 (stereo not drawn), which inhibition is on record?
Its inhibition is -3%.

With CCCCn1c(Cc2ccccc2)nnc1SCC(=O)Nc1cc(C)on1 as the compound, how does the inhibition read?
Its inhibition is 112% (active).

With Cc1c(NC(=O)c2ccc(N(Cc3ccccc3)S(C)(=O)=O)cc2)c(=O)n(-c2ccccc2)n1C as the compound, how does the inhibition read?
The inhibition was -26.8%.

With O=C(NCc1ccccc1)c1ccc(Cn2cc(C(F)(F)F)ccc2=O)cc1 as the compound, how does the inhibition read?
The inhibition was -8.1%.

For CCCn1c(=O)c(C(=O)Nc2cnccn2)c(O)c2ccccc21, which inhibition is on record?
The inhibition was -22.7%.

With N#C/C(=C(/O)COC(=O)CCCNC(=O)c1ccc(Cl)cc1)c1nc2ccccc2[nH]1 as the compound, how does the inhibition read?
The inhibition was 86.4% (active).

With CCn1c(-c2ccccc2)c(C(=O)CCl)c2ccccc21 as the compound, how does the inhibition read?
Its inhibition is 79.5% (active).

Which inhibition does the source give for CS(=O)(=O)N(CC(=O)Nc1cccnc1)c1ccc2c(c1)OCCO2 here?
The inhibition was -12.2%.

Which inhibition does the source give for COC(=O)c1ccc(CNC(=O)N2CCN(S(=O)(=O)c3ccc(C)cc3)CC2)cc1 here?
The inhibition was -19.3%.

Which inhibition does the source give for COc1ccc(C2C(C#N)=C(N)Oc3c2c(C)nn3-c2ccccc2)cc1Cn1nc(C)c([N+](=O)[O-])c1C (stereo not drawn) here?
Its inhibition is 85% (active).

For Cc1c(NC(=O)C(C#N)=C2CCCCC2)c(=O)n(-c2ccccc2)n1C, which inhibition is on record?
The inhibition was -3.8%.

With O=C(NC(c1cccnc1)C(F)(F)F)c1cc(COc2ccc3c(c2)CCCC3)on1 (stereo not drawn) as the compound, how does the inhibition read?
The inhibition was 1.4%.

Which inhibition does the source give for Cc1cc(=O)c2ccc(C(F)(F)F)cc2[nH]1 here?
The inhibition was -14.1%.

For CCc1nc(SCc2ccccc2C#N)n[nH]1, which inhibition is on record?
Its inhibition is -30.4%.

Which inhibition does the source give for COc1ccc(-c2cn3c4c(sc3n2)CCCC4)cc1 here?
The inhibition was 1.4%.

With COc1ccc(CCNC(=O)CSc2nnc(CNC(=O)c3ccccc3F)o2)cc1OC as the compound, how does the inhibition read?
Its inhibition is -6.3%.

For COc1ccc(/C=N/Nc2nnc(Cc3ccc(OC)c(OC)c3)c(=O)[nH]2)cc1OC, which inhibition is on record?
Its inhibition is 4.2%.

Which inhibition does the source give for CCOC(=O)c1cccc(NC(=O)c2ccc3c(c2)OCO3)c1 here?
Its inhibition is -56.6%.

For CCc1c(C)nc2ncnn2c1NCCc1ccc(Cl)cc1, which inhibition is on record?
Its inhibition is 57.5% (active).

Which inhibition does the source give for COc1cc(NC(=O)Cn2ncc(Cl)c(Cl)c2=O)c(C)cc1[N+](=O)[O-] here?
Its inhibition is 91.3% (active).

With NC(=O)c1cc(-c2csc(NCCc3ccccc3)n2)ccc1O as the compound, how does the inhibition read?
Its inhibition is -52.8%.

For Fc1ccc(C2NCCn3cccc32)cc1 (stereo not drawn), which inhibition is on record?
The inhibition was 25.8%.

With COc1cc(NC(=O)CN2CCN(c3ccccc3F)CC2)cc(OC)c1 as the compound, how does the inhibition read?
Its inhibition is -13.5%.

For CCn1c(C)c(C(C)=O)cc(C#N)c1=O, which inhibition is on record?
Its inhibition is -4.6%.

With Cc1ccc(-n2c(SCc3ccc(C#N)cc3)nnc2-c2ccccn2)cc1 as the compound, how does the inhibition read?
Its inhibition is 2.2%.

Which inhibition does the source give for O=C1/C(=C/c2cccnc2)CCc2c1[nH]c1ccccc21 here?
Its inhibition is 82% (active).

For COC(=O)c1cccc(NC(=O)NC(=O)c2ccc(Cl)cc2)c1, which inhibition is on record?
The inhibition was 11.7%.

Which inhibition does the source give for S=c1sc2c(N3CCN(Cc4ccccc4)CC3)ncnc2n1-c1ccccc1 here?
The inhibition was -6.8%.

For COc1ccccc1N1CCN(C(=O)C2CC=CCC2C(=O)O)CC1 (stereo not drawn), which inhibition is on record?
The inhibition was -7.7%.

Which inhibition does the source give for CCCCOCCCNc1ncnc2c1[nH]c1ccccc12 here?
The inhibition was 65.9% (active).

With C=C1/C(=C\C=C2/CCC[C@]3(C)[C@@H]([C@H](C)CCCC(C)(C)O)CC[C@@H]23)C[C@@H](O)C[C@@H]1O as the compound, how does the inhibition read?
The inhibition was 65.6% (active).

For Clc1ccc(-c2nc3n(n2)Cc2ccccc2-3)cc1, which inhibition is on record?
The inhibition was -7.2%.

Which inhibition does the source give for Cc1ccc(C(=O)NC(=S)N2CCN(c3ccccc3F)CC2)cc1 here?
The inhibition was 19.9%.

Which inhibition does the source give for CCOC(=O)CNC(=O)C(CC(N)=O)NC(=O)OC(C)(C)C (stereo not drawn) here?
Its inhibition is -7.6%.

With CCC(C)C(NC(=O)CCC(=O)OCC(=O)[C@@]1(O)CCC2[C@@H]3CCC4=CC(=O)C=C[C@]4(C)C3[C@@H](O)C[C@@]21C)C(=O)O (stereo partly drawn) as the compound, how does the inhibition read?
The inhibition was -4.9%.

Which inhibition does the source give for COc1ccc(NC(=O)c2ccc(S(=O)(=O)N(C)C)cc2)cc1 here?
Its inhibition is -41.1%.

With O=C1ON=C(c2ccccc2)/C1=C/c1ccc(-c2ccccc2[N+](=O)[O-])o1 as the compound, how does the inhibition read?
The inhibition was 46.2%.

Which inhibition does the source give for CCN(CC)CCNC(CC(=O)Nc1ccc(Cl)cc1Cl)C(=O)O (stereo not drawn) here?
The inhibition was -7%.

Which inhibition does the source give for N#C/C(=C\c1cc([N+](=O)[O-])ccc1Cl)C(N)=O here?
Its inhibition is -44.7%.

For Cn1c(CCN2CCN(c3ccccn3)CC2)nc2cc(NC(=O)COc3ccc(Cl)cc3)ccc21, which inhibition is on record?
Its inhibition is 21%.

Which inhibition does the source give for C/C(=N\Nc1ccc(S(=O)(=O)N2CCOCC2)cc1[N+](=O)[O-])C(C)C here?
Its inhibition is -8.2%.

For CN1CCN(C(=S)SCC(=O)Nc2nc(-c3ccccc3)c(-c3ccccc3)o2)CC1, which inhibition is on record?
The inhibition was -3.5%.

Which inhibition does the source give for O=c1c(Cl)c(N2CCOCC2)cnn1-c1nc2ccccc2[nH]1 here?
The inhibition was -19.5%.

With CC(C)C(Sc1nc(-c2ccccc2)cc(-c2ccccc2)c1C#N)C(=O)O (stereo not drawn) as the compound, how does the inhibition read?
The inhibition was 52.9% (active).

Which inhibition does the source give for COc1ccc(C(=O)NCCN2CCOCC2)c(OC)c1OC here?
Its inhibition is 4.8%.

Which inhibition does the source give for O=C(CN1C(=O)CCSc2ccc(S(=O)(=O)N3CCCC3)cc21)Nc1ccccc1Cl here?
Its inhibition is -4.7%.

Which inhibition does the source give for Cc1ccc(C(=O)O/N=C(\N)c2ccccn2)cc1 here?
Its inhibition is 11.3%.

— PubChem BioAssay AID1578 (Sanford-Burnham Center for Chemical Genomics, 2009)
